Screening data deposited in PubChem by National Center for Advancing Translational Sciences (NCATS).
Pf Dd2 inh = blocks in vitro growth of P. falciparum Dd2; P. falciparum Dd2 growth, SYBR Green, 72 h; Potency, µM (doses to about 28.9 µM), for inactives: at the highest dose activity, negative = inhibition, usual class: inhibitors; 120,000 compounds, 4.3% hits; AID 1347417; active = well fitted inhibition curve with a large enough effect;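 note: plate controls were DMSO vehicle for no effect and reference drug for full effect; nearly all actives have a fitted effect of over 65% in size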
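Infected erythrocytes (Dd2, 0.3% parasitemia, 2.5% hematocrit final) are added to compound in RPMI-1640/Albumax II medium, grown 72 h at 37C in low oxygen, then lysed with saponin/Triton-X containing SYBR Green and read by fluorescence.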
* hit, by the source's call; i = inactive; ! = a repeat was not active; [ ] = remark or other dose. The entries come from a sample that favours hits as a whole. Potency is the fitted concentration of half-maximal effect.

SMILES	Pf Dd2 inh
O=C(NCc1ccccc1F)c1sc2ncccc2c1-n1cccc1	49.0%
CCCCN(C)CCCNC(=O)c1cc(=O)[nH]c2ccc(S(=O)(=O)N3CCCCC3)cc12	7.8%
CN(C)C(=O)c1cc(-c2ccc(S(C)(=O)=O)cc2)c2cnn(C)c2n1	7.6%
Cc1ccc2[nH]c(CSc3nnc(NC(=O)COc4ccccc4F)s3)cc(=O)c2c1	i
Cc1nn(C)c(C)c1CCN(C)C(=O)CCC1CCN(C(=O)c2ccccc2F)CC1	-20.1%
CN(Cc1ccccc1)C(=O)CSc1c2c(nc3ccc(Cl)cc13)CCCC2	-19.2%
COc1cc(=O)n2c(c1C(=O)N1CCN(c3ccc(C)cc3C)CC1)CCCC2	-25.0%
O=C(C1CC1)N1CCC2(CC1)SCC(=O)N2c1ccc(Cl)cc1	i
CCOc1ccc(NC(=O)c2nnn3cc(C)[nH]c(=O)c23)cc1	0.631µM*
O=C(Cn1cc(S(=O)(=O)Cc2ccccc2F)c2ccccc21)Nc1ccc(F)c(Cl)c1	i
COc1ccccc1-c1nc(C(=O)NCc2cccnc2)n2ccncc12	10µM*!
Cn1nc(C(=O)NCC2CCOCC2)c2ccccc21	9.9%
COc1ccc2c(c1)c(=O)c(S(=O)(=O)c1ccccc1)cn2CC(=O)Nc1ccc2c(c1)OCO2	-2.3%
CCCCNc1nc2c(S(=O)(=O)c3ccc(C)cc3)nnn2c2ccsc12	i
O=C(Nc1ccc(-c2nnc3n2CCCC3)cc1)Nc1cccc(Cl)c1	-8.3%
Cc1nn2c(=O)cc(COC(=O)c3ccc(C(C)(C)C)cc3)nc2s1	18.0%
COc1cc(CN2CCCC(COc3ccccc3C(=O)N3CCCC3)C2)ccc1O (configuration not stated)	i
Cc1cc2cc(-c3c(C)noc3C)nc(N3CCCC3)c2o1	-12.3%[44.1 µM]
COc1ccccc1-c1[nH]nc2ncc(C(=O)N3CCNC(=O)C3)nc12	-14.7%[44.1 µM]
COc1cccc(CN2CCCC(c3ccc(C(=O)O)cc3)C2)c1OC (configuration not stated)	-2.0%
CC(c1cccs1)N(C)Cc1cccc2ccccc12 (configuration not stated)	12.6µM*
O=C1OC[C@@H]2CCN(CC3CCCCC3)Cc3ccc(F)cc3N12	-1.1%[44.1 µM]
Cc1ccc(C)c(Nc2cc(C(=O)NC3CCCC3)c3ccccc3n2)c1	i
Cc1ccc(C)c(C(=O)Nc2ccc3c(N4CCCC4)ncnc3c2)c1	2.51µM*
CN(C)C1(Cc2cc(-c3ccc(F)cc3)on2)COC1	13.9%[44.1 µM]
SMILES	Pf Dd2 inh
c1cncc(-c2nc3ccncc3[nH]2)c1	-17.2%[44.1 µM]
O=C(NCCN1CCCCC1)c1ccc(Cn2c(SCc3ccccc3)nc3cccnc32)cc1	5.01µM*
Cc1cnc(C2CC2)n1CCNC(=O)C(C)C	5.2%
CCOc1ccc(-c2n[nH]c3c2C(c2cccs2)N(c2ccc(Br)cc2)C3=O)cc1 (configuration not stated)	3.55µM*
Cc1ccc(S(=O)(=O)N2C[C@@H](F)C[C@H]2C(=O)N2CCc3ccccc3C2)c(C)c1	-15.9%
N#Cc1nc(-c2ccc(COc3ccccc3)o2)oc1N1CCCCC1	58.6%[0.594 µM]
COc1ccc(-n2ncc3c(NCCC4=CCCCC4)ncnc32)cc1	i
Cn1cccc1CN1CCC(N2CC(OCC3CC3)C23CCCCC3)CC1 (configuration not stated)	0.631µM*
Cc1nn(CCCC(=O)NCc2ccc(F)cc2)c(=O)c2c1sc1ccccc12	17.5%
CC1(C)[C@H](Cc2cc(-c3ccc(F)cc3)on2)C[C@@H]1NC1CCC1	11.2µM*
COc1cccc(CNC(=O)C(=O)Nc2c3c(nn2-c2ccccc2)CSC3)c1	-12.8%
c1cc2nc(C3CCNCC3)[nH]c2cn1	-0.6%[44.1 µM]
Cc1cccc(NC(=O)N2C[C@@H](F)C[C@H]2C(=O)N2CCc3ccccc3C2)c1C	7.94µM*
O[C@]1(c2ccccc2)CCN(Cc2ccco2)C[C@H]1N1CCCC1	0.631µM*
O=C(c1ccncc1)N1C[C@@H]2OCC(=O)N(Cc3ccncc3)[C@@H]2C1	13.6%[44.1 µM]
CCC(CC)C(=O)NC[C@@H]1C=C(C)[C@H](Cc2nc3ccccc3n2C)C[C@H]1C(C)C	11.2µM*
CCN1c2cc(C(=O)NCc3ccccc3)ccc2C(=O)N2CCCCC21 (configuration not stated)	-4.3%
COc1ccccc1OC1CCN(Cc2cc3n(n2)CCNC3)CC1	-15.8%
COC1CN(C2CCN(C(=O)c3ccoc3)CC2)C12CCOCC2 (configuration not stated)	-24.1%
COc1cccc(Nc2ncc3c(n2)C(C)(C(=O)NCCCn2ccnc2)CC3)c1 (configuration not stated)	i
COc1ccc(S(=O)(=O)N2C[C@@H](F)[C@@H](OCc3nc4ccccc4o3)C2)cc1	i
O=C(NCCSc1c[nH]c2ccccc12)c1ccc(Cl)cc1	-2.3%
Cc1cccc(OCc2ccc(-c3nc(C#N)c(NCc4cccnc4)o3)o2)c1	7.94µM*
COc1ccc(-c2cc(-c3ccc(N4CCOCC4)nc3)cn3cncc23)cc1	0.794µM*
COc1ccc(NC(=O)c2ccc3c(c2)sc2nc(-c4ccc(OC)cc4)cn23)cc1	i
SMILES	Pf Dd2 inh
COc1cccc(Nc2sc(C(=O)c3ccc(Cl)cc3)c(N)c2C(=O)NCCc2ccc(OC)c(OC)c2)c1	-20.2%
c1ccc(OCc2cc(CC3(NC4CCC4)COC3)no2)cc1	-18.3%[44.1 µM]
CCN1CCN(C(c2ccccc2Cl)c2c(O)cc(C)n(Cc3ccco3)c2=O)CC1 (configuration not stated)	10.0%
CCOc1ccc(C2Cn3nnc(-c4nc(-c5ccc(OC)c(F)c5)no4)c3CO2)cc1 (configuration not stated)	i
O=C(NC1CCCN(c2cc(-c3ccccc3)[nH]n2)C1)c1ccc2[nH]ccc2c1 (configuration not stated)	-4.6%
CCC1(CC)CCN(C(=O)C2CCC(=O)N(Cc3ccccc3OC)C2)C1 (configuration not stated)	-14.8%
CCOC(=O)c1cc(-c2ccc(OC)cc2)n(CCC(=O)NCc2ccc(OC)cc2)c1C	3.98µM*
CCOc1ccccc1NC(=O)c1c(NC(=O)c2cccc(C)c2)sc2c1CCCC2	8.91µM*
Cn1cnc2cc(-c3ccc(F)cc3)cc(C(=O)NCCN3CCOCC3)c21	i
COc1ccc(NC(=O)Cn2c(N3CCC(C)CC3)nc(C)cc2=O)cc1	-20.7%
CC(C)c1ccc(CC(=O)N2CCCc3ncc(C(=O)Nc4ccc5[nH]ccc5c4)cc32)cc1	-12.4%
CCC(=O)N1CCC(Cc2nc(-c3ccccc3)n[nH]2)CC1	-26.6%
CC1CCN(S(=O)(=O)c2ccc3c(c2)oc(=O)n3CC(=O)NC(C)c2ccccc2)CC1 (configuration not stated)	11.2µM*
C[S+](=O)([O-])N1C[C@H](C(=O)N2CCN(c3ccccn3)CC2)C[C@@H]1c1ccc(F)cc1	i
Cc1c(-c2cc(C(=O)N[C@@H]3CCOC[C@H]3OCC(=O)O)no2)cnn1C	5.4%
